Rows were chosen to be rich in hits. Some 1.7% of all compounds tested hit in one or more screens of this group.
Fam108B inh = mouse Fam108B serine hydrolase inhibitors, primary screen, counter-screen for RBBP9 inhibitor project, biochemical, fluorescence polarization; recombinant Fam108B, FP-Rh probe fluorescence polarization; inhibition, % at 9.51 µM; 300,000 tested, 0.33% active; AID 1947, 2009;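 active = inhibition above the screen mean inhibition plus 3 SD, computed separately per campaign, cut at about 18% in these data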;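 note: inhibitors lower polarization as less probe binds the enzyme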
LYPLA2 inh = LYPLA2 inhibitors, primary screen, counter-screen for PME1 inhibitor project, biochemical, fluorescence polarization, FP-Rh probe ABPP | Acyl-protein thioesterase 2 (Homo sapiens), O95372 | recombinant LYPLA2 | inhibition, % at 5.9 µM | 320,000 tested, 0.38% active | AID 2177, 2009;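 active = inhibition above the screen-wide mean plus 3 SD, limit set per campaign, cut at about 26% in these data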;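 note: 0% = LYPLA2 with DMSO and 100% = wells lacking LYPLA2 enzyme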
GSTO1 counter = inhibitors of recombinant GSTO1, primary screen, counter-screen for RBBP9 inhibitor project, biochemical, fluorescence polarization | activity-based probe fluorescence polarization | Glutathione S-transferase omega-1 (Homo sapiens), P78417 | inhibition, % at 5.96 µM | 300,000 tested, 1.1% active;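 active = inhibition above the campaign mean inhibition plus 3 SD, cut at about 35% in these data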;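 note: 0% = GSTO1-1 with DMSO and 100% = wells lacking GSTO1-1 enzyme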
Target sequence (P78417 whole entry, looked up): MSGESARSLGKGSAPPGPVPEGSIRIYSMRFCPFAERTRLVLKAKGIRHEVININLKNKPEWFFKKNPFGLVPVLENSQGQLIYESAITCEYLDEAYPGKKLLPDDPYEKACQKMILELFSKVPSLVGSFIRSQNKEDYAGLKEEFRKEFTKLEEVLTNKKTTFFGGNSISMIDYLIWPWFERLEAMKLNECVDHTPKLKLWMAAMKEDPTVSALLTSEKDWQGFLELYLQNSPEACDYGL
LYPLA1 inh = LYPLA1 inhibitors, primary screen, counter-screen for PME1 inhibitor project, biochemical, fluorescence polarization, FP-Rh probe ABPP; 320,000 tested, 0.16% active; recombinant LYPLA1; inhibition, % at 5.9 µM;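 active = inhibition above the mean of all tested compounds plus 3 SD, set per campaign, cut at about 14% in these data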;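 note: inhibitors block serine hydrolase probe labeling of LYPLA1 so polarization falls; 0% = enzyme with DMSO and 100% = wells lacking LYPLA1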
PAD4 FP inh = human PAD4 inhibitors, primary screen, biochemical, fluorescence polarization, 1536-well format; recombinant PAD4, RCA probe fluorescence polarization; 330,000 tested, 0.41% active; inhibition, % at 6.36 µM; AID 485272, 2010; Protein-arginine deiminase type-4 (Homo sapiens), Q9UM07;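 active = percent inhibition above a cutoff equal to the mean of all tested compounds plus 3 SD, cut at about 15% in these data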;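 note: 0% = PAD4 with RCA probe and DMSO and 100% = probe without PAD4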
PME-1 inh = PME-1 inhibitors via competitive probe labeling, primary screen, biochemical, fluorescence polarization, FP-Rh probe, HTS; recombinant PME-1; AID 2130, 2009; inhibition, % at 5.9 µM; 320,000 tested, 0.53% active; Protein phosphatase methylesterase 1 (Homo sapiens), Q9Y570;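 active = inhibition above the campaign mean of all compounds plus 3 SD, cut at about 26% in these data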;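 note: competitive labeling of PME-1 active site by serine hydrolase directed probe; 0% = PME-1 with DMSO and 100% = wells lacking PME-1 enzyme; inhibitors block probe labeling so polarization falls and inhibition rises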
Target sequence (Q9Y570 whole entry, looked up): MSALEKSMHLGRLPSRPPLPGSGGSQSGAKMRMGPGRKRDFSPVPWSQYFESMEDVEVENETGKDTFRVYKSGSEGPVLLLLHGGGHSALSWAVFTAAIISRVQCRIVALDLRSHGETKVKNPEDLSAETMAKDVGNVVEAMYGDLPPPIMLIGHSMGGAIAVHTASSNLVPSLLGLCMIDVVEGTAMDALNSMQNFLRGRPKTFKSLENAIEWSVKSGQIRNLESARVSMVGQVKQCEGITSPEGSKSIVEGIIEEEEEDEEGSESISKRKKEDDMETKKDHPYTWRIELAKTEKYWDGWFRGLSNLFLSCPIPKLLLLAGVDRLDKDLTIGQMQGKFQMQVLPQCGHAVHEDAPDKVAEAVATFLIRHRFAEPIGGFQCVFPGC
LYPLA2 conf = LYPLA2 inhibitors, retest, confirmation, counter-screen for PME1 inhibitor project, biochemical, fluorescence polarization, FP-Rh probe ABPP | AID 2232, 2010 | 1,100 tested, 72% active | shares compounds with LYPLA2 inh | recombinant LYPLA2 | inhibition, % at 5.9 µM;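 active = mean inhibition across replicates above the hit cutoff set in the primary screen, cut at about 26% in these data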;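 note: blocked labeling of the enzyme by serine hydrolase FP-Rh probe lowers polarization; 0% = enzyme with DMSO and 100% = wells lacking LYPLA2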
LYPLA2 gel ABPP = LYPLA2 inhibitors in proteome, late-stage follow-up, gel-based competitive ABPP, fluorescence, assay provider; 150 tested, 30% active; AID 652029, 2013; rhLYPLA2 in mouse brain proteome, gel ABPP FP-Rh; inhibition, % at 20 µM; shares compounds with LYPLA2 inh;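 active = inhibition of LYPLA2 enzyme probe labeling above about 50%, limit read from the data; inactive = inhibition below that limit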;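 note: loss of FP-Rh probe labeling of the LYPLA2 gel band measured as band density; 0% = DMSO only control band and 100% = blank gel background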
An asterisk follows results filed as active; . = not tested or not shown.

SMILES	Fam108B inh	LYPLA2 inh	GSTO1 counter	LYPLA1 inh	PAD4 FP inh	PME-1 inh	LYPLA2 conf	others
Cc1ccc(C(C)NC(=O)c2cccs2)cc1 (centres undefined)	2.5	2.1	-2.2	-0.1	4.2	1.7	.
Cc1nc([N+](=O)[O-])cn1CC(=O)Nc1ccc([N+](=O)[O-])cc1	2.5	33.0*	5.0	-0.4	2.1	0.9	40.6*
CC1(C)NC(C)(C)C(O)(C(N)=O)C1=O (centres undefined)	1.1	26.8*	-0.4	1.8	3.0	4.8	18.1
COc1cccc(NC(=O)CCC2CCN(C(=O)c3sccc3C)CC2)c1	-5.0	5.4	5.4	-0.3	1.0	1.5	.
Cc1ccc(C(=O)NC(=S)Nc2ccc(N3CCOCC3)cc2)cc1C	5.9	-2.3	-4.0	-2.0	0.1	-2.0	.
CN1C(=O)C(CC(=O)NC2CCCCC2)SC1=Nc1ccccc1 (centres undefined)	-1.3	-2.7	-1.1	2.0	-5.0	3.1	.
COc1ccccc1OC(C)C(=O)Nc1nc(-c2ccc(S(=O)(=O)N3CCOCC3)cc2)cs1 (centres undefined)	-13.1	-3.4	-11.4	-4.0	-0.6	-12.3	.
Cc1ccc(C2CCN(C(=S)Nc3cccc(C)c3)C2)cc1 (centres undefined)	6.5	1.9	-0.3	-1.0	-4.3	-5.7	.
CNC(=S)N/N=C/c1cn(CCOc2cccc(OC)c2)c2ccccc12	7.2	15.7	1.8	2.9	3.5	9.3	.
COc1ccc(S(=O)(=O)NCc2ccc(C(=O)N3CCc4ccccc4C3)cc2)cc1	3.6	47.8*	7.8	3.8	-2.4	2.8	56.9*	LYPLA2 gel ABPP=28.0
O=C(NCc1ccccn1)c1ccc(OC2CCN(Cc3cccs3)CC2)cc1	-0.6	28.0*	-4.1	-1.9	4.7	2.3	6.3
COc1cccc(C(=O)NC(=S)N2CCN(c3ccc(C(F)(F)F)cc3[N+](=O)[O-])CC2)c1	-1.7	65.1*	-8.1	3.3	-5.8	4.9	51.8*	LYPLA2 gel ABPP=13.0
COC(=O)c1cc2c(C)nn(-c3ccccc3)c2s1	-3.2	-2.1	-2.6	-1.6	2.1	6.8	.
Cc1cc(C)cc(Nc2cc(C)nc3nc(C)nn23)c1	1.3	-1.1	0.5	0.1	1.7	-2.6	.
Cc1ccn2c(c1)nc(=O)c1cc(S(=O)(=O)N3CCOCC3)ccc12	-0.2	-0.9	3.0	-1.7	1.1	1.7	.
Cc1ncc([N+](=O)[O-])n1CC(=O)Nc1cccc(C(F)(F)F)c1	-4.3	50.9*	0.7	0.4	-4.3	-0.8	41.4*
N#Cc1cc([N+](=O)[O-])ccc1Oc1ccc(-c2nnco2)cc1	3.1	29.8*	2.2	9.5	1.5	3.5	20.5
Clc1cccc(/C=N/N2CCN(Cc3ccccc3)CC2)c1	4.4	0.2	-2.0	1.4	-0.2	-3.7	.
OC(COc1cccc2ccccc12)CN1CCN(c2cccc(Cl)c2)CC1 (centres undefined)	3.8	35.3*	-4.1	12.9	3.5	-1.3	21.6
CCC(=O)Nc1cccc(-c2cnc3ccccc3n2)c1	-3.6	4.8	-1.1	-1.5	2.6	2.5	.
C=CCc1ccccc1OCC(O)CN1CCN(CCN2C(=O)c3cccc4cccc(c34)C2=O)CC1 (centres undefined)	-8.2	26.6*	-3.3	4.8	1.8	-4.6	36.8*
CCCc1oc2c(c(=O)c1CC)C(=O)CC(C)(C)C2	2.5	0.3	-4.6	1.7	2.5	-1.4	.
Cc1ncc([N+](=O)[O-])n1CC(=O)Nc1ccc(OC(F)(F)Cl)cc1	-4.2	3.4	2.4	1.4	-1.2	-2.1	.
O=C(O/N=C\c1ccc(N2CCOCC2)c([N+](=O)[O-])c1)c1ccccc1Cl	3.0	41.2*	-0.9	0.0	1.7	-0.8	43.3*
CCCC(=O)c1ccc(N2CCN(C(=O)c3ccccc3)CC2)c(F)c1	2.7	15.5	-0.1	4.3	-0.9	-0.9	.
SMILES	Fam108B inh	LYPLA2 inh	GSTO1 counter	LYPLA1 inh	PAD4 FP inh	PME-1 inh	LYPLA2 conf	others
CCN(C(=O)/C=C/c1ccc(OC)cc1)C1CCS(=O)(=O)C1 (centres undefined)	-0.5	-1.6	0.3	0.3	-1.6	-3.0	.
Cc1cc(C)c(C#N)c(SCc2[nH]nc3c2C(c2ccc(F)cc2)C(C#N)=C(N)O3)n1 (centres undefined)	-3.8	39.8*	22.3	-2.1	-2.9	11.6	36.2*
O=C(Nc1cccc(Oc2ccc(C(=O)O)c(C(=O)O)c2)c1)c1ccc(-c2ccccc2)cc1	-15.0	54.0*	-15.7	-0.6	-3.2	-21.5	39.6*
CCC(=O)c1ccc(OCC(=O)NC2(C#N)CCCCC2)cc1	2.2	1.9	9.7	-3.6	-4.7	-10.4	.
CCC(OCC(O)CN1CCN(CCN2C(=O)c3cccc4cccc(c34)C2=O)CC1)c1ccccc1 (centres undefined)	1.7	44.9*	-1.3	3.1	1.8	-9.2	46.2*
Cc1ccc(NC(=O)c2cccc(Oc3ccc([N+](=O)[O-])cc3)c2)c(C(=O)O)c1	-10.0	25.9*	-41.8	0.0	-1.4	-21.7	38.1*
O=C(CN1CCN(C/C=C/c2ccccc2)CC1)NCc1ccc(Cl)cc1	-3.8	41.7*	3.8	6.3	-2.5	4.1	33.9*
Cn1c(SCC(=O)Nc2ccc3cn[nH]c3c2)nnc1-c1cccs1	5.2	28.7*	-4.1	3.9	-1.5	13.9	-1.8
CC(=O)Nc1nc2cc3c(cc2s1)OCCO3	-1.5	0.2	-3.3	0.4	-6.7	-4.7	.
O=C(O)c1cccc(NC(=S)NC(=O)c2cccc(OCc3ccccc3)c2)c1	-9.1	31.2*	-5.7	1.9	-0.3	-5.7	29.2*
CCS(=O)(=O)CCSc1nc2ccccc2s1	0.2	4.2	0.6	3.0	3.3	-1.1	.
COc1ccc(N2CCN(C(=O)c3ccc(CNS(=O)(=O)c4cccc(OC)c4)cc3)CC2)cc1	1.3	31.2*	-0.7	0.0	2.5	5.8	16.1

Screening results from PubChem.
